About 8,800 targets were measured; listed, in parts, are those with a hit and a random draw of the rest. About 0.5% of all pairs of compound and target were hits.
Compound: COc1cc2nc(-c3cc(F)ccc3O)nc(N[C@@H]3CNC[C@H]3C(C)(C)O)c2cc1OC
Experiment: log2 fold change, soluble protein after heating vs DMSO (PISA); higher = thermal stabilisation; K562 lysate, 10 uM; active = over 0.2 and 3.5 SD of the protein, either way, in both replicates (recomputed)
Method in brief: (§1)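 Log-two fold change in thermal stability relative to solvent controls is reported from duplicates. For each sample, crude K562 extract from dounce-homogenised pellets in PBS pH 7.4 with 1 mM MgCl2, at 1 mg/mL protein, was treated with 10 μM compound for 30 min. Aliquots heated for 3 min across 48°C-58°C were pooled, brought to 0.5% NP-40 at 4°C and cleared at 21,000xg for 90 min. The supernatant was quantified by TMTpro 16plex LC-MS/MS with channel sums equalised.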

Sequence of UniProt Q3T8J9 (Q3T8J9 whole entry, looked up): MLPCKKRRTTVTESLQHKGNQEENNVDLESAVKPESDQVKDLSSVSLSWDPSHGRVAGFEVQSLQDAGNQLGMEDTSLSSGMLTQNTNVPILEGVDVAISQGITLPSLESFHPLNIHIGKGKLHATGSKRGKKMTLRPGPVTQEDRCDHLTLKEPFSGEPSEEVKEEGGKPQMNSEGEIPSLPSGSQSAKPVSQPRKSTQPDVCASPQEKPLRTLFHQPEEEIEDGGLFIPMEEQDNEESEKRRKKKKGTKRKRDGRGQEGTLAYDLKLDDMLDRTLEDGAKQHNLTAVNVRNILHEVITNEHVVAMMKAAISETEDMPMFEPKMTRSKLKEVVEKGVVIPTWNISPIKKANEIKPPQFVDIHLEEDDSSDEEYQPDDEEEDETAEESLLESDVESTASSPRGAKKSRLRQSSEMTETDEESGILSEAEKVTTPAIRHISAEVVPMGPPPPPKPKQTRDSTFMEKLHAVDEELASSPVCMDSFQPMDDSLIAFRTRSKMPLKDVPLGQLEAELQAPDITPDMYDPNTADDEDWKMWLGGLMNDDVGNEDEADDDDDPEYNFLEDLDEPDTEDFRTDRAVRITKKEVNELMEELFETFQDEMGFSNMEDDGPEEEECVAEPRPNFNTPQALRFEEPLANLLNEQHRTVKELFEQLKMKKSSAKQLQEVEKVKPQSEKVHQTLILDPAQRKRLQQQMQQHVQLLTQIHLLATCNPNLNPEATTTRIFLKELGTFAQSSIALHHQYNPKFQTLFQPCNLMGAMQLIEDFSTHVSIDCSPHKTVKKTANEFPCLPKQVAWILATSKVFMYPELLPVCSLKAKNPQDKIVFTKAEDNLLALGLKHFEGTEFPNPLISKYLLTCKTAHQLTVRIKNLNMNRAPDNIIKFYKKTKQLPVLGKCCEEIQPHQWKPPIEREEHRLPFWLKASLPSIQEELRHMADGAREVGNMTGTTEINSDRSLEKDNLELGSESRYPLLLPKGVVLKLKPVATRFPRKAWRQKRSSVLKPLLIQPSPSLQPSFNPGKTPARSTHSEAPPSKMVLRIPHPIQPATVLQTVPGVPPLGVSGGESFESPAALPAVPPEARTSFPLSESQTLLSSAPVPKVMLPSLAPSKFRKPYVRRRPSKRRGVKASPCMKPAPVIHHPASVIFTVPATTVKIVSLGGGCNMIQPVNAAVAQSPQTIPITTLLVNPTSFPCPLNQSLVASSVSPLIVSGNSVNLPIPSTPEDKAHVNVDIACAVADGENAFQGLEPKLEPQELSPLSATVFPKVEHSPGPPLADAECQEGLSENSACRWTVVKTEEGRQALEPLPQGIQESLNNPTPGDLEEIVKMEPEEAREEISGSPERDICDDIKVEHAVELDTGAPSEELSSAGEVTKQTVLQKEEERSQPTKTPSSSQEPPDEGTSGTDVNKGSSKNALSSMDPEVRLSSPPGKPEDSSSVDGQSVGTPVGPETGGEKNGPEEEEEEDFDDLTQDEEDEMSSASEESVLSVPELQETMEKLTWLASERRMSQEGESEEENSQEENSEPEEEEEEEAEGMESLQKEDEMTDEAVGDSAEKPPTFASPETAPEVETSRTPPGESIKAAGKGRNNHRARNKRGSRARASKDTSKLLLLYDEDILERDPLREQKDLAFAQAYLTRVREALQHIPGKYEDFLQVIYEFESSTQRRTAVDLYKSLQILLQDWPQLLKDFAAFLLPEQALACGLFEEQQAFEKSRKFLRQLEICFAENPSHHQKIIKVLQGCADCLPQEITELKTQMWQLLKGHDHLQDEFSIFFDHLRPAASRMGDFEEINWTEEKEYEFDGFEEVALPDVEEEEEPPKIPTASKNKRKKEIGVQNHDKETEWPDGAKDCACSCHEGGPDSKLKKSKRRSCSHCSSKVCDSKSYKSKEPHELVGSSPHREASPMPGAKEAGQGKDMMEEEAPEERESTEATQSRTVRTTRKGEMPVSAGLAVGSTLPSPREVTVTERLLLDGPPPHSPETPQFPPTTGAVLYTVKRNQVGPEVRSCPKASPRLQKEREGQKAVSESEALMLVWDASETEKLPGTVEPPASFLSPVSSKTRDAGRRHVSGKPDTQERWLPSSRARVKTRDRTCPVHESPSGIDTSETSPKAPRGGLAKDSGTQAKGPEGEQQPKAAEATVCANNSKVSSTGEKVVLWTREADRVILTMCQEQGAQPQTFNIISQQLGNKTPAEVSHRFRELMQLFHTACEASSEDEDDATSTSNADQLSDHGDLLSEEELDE
Sequence of UniProt Q9P2X3 (Q9P2X3 whole entry, looked up): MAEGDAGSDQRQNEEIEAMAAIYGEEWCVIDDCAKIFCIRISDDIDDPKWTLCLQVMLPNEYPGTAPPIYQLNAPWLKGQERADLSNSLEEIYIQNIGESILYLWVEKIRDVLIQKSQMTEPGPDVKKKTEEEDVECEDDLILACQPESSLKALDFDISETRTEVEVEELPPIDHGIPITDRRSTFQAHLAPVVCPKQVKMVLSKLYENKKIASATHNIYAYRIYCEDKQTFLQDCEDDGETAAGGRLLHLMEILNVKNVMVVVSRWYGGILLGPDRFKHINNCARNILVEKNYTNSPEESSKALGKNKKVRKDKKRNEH
Sequence of UniProt P11142 (P11142 whole entry, looked up): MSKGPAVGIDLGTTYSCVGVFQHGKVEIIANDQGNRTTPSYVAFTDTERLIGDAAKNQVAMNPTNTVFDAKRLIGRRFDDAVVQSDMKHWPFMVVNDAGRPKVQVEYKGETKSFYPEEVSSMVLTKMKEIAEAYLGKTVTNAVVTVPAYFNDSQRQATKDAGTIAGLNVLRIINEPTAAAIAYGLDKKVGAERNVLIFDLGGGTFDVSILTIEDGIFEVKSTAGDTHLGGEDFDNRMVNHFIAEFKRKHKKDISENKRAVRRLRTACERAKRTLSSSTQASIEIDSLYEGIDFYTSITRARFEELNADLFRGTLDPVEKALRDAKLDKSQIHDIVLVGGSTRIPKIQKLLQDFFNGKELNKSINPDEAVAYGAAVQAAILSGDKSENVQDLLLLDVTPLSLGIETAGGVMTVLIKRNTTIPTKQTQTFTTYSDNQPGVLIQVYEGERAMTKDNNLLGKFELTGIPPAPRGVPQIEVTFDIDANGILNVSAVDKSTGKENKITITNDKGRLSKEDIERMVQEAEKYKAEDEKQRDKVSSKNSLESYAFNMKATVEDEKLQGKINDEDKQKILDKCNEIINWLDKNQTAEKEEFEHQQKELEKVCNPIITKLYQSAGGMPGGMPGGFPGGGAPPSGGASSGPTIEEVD
Sequence of UniProt Q92759 (Q92759 whole entry, looked up): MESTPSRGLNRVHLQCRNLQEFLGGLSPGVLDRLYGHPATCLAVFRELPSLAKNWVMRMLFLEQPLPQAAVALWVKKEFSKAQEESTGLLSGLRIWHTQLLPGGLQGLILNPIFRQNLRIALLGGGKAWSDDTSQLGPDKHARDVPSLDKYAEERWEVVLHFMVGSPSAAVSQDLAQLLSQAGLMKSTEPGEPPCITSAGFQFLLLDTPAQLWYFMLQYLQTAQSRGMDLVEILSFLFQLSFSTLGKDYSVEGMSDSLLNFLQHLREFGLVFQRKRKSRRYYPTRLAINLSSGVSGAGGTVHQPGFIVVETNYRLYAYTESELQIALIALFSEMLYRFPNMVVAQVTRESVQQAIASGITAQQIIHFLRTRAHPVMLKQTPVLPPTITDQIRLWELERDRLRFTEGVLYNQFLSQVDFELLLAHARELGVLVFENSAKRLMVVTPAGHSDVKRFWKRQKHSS
Sequence of UniProt Q9Y223 (Q9Y223 whole entry, looked up): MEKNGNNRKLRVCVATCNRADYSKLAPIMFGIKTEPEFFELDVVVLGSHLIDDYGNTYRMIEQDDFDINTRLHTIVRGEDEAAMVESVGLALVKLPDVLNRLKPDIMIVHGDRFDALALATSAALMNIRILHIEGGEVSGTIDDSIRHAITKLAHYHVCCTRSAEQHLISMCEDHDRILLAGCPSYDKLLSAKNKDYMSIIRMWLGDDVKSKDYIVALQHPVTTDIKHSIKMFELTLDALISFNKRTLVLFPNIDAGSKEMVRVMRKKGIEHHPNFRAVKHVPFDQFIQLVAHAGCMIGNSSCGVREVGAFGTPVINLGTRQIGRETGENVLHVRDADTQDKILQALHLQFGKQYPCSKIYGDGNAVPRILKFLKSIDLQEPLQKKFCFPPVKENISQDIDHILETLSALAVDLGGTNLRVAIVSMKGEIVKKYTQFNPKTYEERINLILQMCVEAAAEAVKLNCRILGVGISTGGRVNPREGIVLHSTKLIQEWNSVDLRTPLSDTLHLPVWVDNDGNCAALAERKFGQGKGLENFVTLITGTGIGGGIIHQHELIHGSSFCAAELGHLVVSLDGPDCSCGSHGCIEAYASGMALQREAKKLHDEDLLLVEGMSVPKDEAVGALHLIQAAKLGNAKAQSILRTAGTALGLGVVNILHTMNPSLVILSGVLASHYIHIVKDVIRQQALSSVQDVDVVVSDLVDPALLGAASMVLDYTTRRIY
Sequence of UniProt P51617 (P51617 whole entry, looked up): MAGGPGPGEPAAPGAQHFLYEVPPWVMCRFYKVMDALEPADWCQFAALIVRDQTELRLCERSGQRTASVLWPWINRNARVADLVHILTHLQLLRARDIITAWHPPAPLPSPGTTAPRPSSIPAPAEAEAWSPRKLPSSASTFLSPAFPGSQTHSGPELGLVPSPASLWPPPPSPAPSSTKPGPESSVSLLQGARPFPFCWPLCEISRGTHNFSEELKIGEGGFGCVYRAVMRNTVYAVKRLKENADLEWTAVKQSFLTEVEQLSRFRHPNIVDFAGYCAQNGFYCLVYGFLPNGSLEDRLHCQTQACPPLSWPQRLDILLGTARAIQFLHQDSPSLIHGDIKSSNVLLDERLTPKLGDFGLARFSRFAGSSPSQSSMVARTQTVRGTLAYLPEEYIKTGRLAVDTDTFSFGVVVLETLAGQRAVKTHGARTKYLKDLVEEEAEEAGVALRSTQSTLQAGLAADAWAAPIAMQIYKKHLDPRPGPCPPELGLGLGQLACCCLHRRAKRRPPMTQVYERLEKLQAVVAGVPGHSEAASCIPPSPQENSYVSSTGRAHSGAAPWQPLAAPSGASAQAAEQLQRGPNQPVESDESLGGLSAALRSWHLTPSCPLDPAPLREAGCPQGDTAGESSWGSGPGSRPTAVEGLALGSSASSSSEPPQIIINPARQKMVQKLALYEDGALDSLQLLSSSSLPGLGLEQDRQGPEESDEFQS

log2 fold change, inactive:
GTF2H4 (UniProt Q92759) 0.02
GSTZ1 (UniProt G3V4T6) 0.049
HDAC2 (UniProt Q92769) 0
HEATR6 (UniProt Q6AI08) -0.01
H4C1 (UniProt P62805) 0.012
HECTD3 (UniProt Q5T447) 0.002
KCT2 (UniProt Q8NC54) 0
GPX4 (UniProt P36969) 0
IARS2 (UniProt Q9NSE4) -0.011
GTF2H1 (UniProt P32780) -0.021
GSTM4 (UniProt Q03013) 0.002
IMPACT (UniProt Q9P2X3) -0.044
IGF2BP2 (UniProt Q9Y6M1) -0.005
GON4L (UniProt Q3T8J9) -0.027
HK1 isoform 2 (UniProt P19367) -0.007
GTF2I (UniProt P78347) 0.004
KEAP1 (UniProt Q14145) 0.013
ISOC2 (UniProt Q96AB3) 0.043
HSD17B10 (UniProt Q99714) -0.009
IRAK4 (UniProt Q9NWZ3) 0.111
IMMT (UniProt Q16891) -0.145
IARS (UniProt P41252) 0.008
IMPDH2 (UniProt P12268) -0.015
GNE isoform 2 (UniProt Q9Y223) 0.026
GTPBP2 (UniProt Q9BX10) -0.07
HSPB1 (UniProt P04792) 0.009
INTS1 (UniProt Q8N201) 0.007
HSPA8 (UniProt P11142) -0.004
HAUS3 (UniProt Q68CZ6) 0.003
GRB10 (UniProt Q13322) -0.02
HARS (UniProt P12081) 0.015
GMIP (UniProt Q9P107) -0.078
HK2 (UniProt P52789) -0.031
IRAK1 (UniProt P51617) 0.096
GSTCD (UniProt Q8NEC7) 0.002
HDAC3 (UniProt O15379) -0.015

Compound: COc1cc2ncnc(Nc3ccc(F)c(Cl)c3)c2cc1OCCCN1CCOCC1 [gefitinib]
Experiment: as above
Method in brief: as §1

log2 fold change, inactive:
GTF2H4 (UniProt Q92759) -0.022
GSTZ1 (UniProt G3V4T6) 0.002
HDAC2 (UniProt Q92769) 0.013
HEATR6 (UniProt Q6AI08) 0.001
H4C1 (UniProt P62805) -0.008
HECTD3 (UniProt Q5T447) 0.014
KCT2 (UniProt Q8NC54) -0.037
GPX4 (UniProt P36969) 0.016
IARS2 (UniProt Q9NSE4) 0.004
GTF2H1 (UniProt P32780) -0.015
GSTM4 (UniProt Q03013) 0.075
IMPACT (UniProt Q9P2X3) 0.167
IGF2BP2 (UniProt Q9Y6M1) 0.001
GON4L (UniProt Q3T8J9) -0.074
HK1 isoform 2 (UniProt P19367) -0.011
GTF2I (UniProt P78347) -0.01
KEAP1 (UniProt Q14145) 0.018
ISOC2 (UniProt Q96AB3) -0.045
HSD17B10 (UniProt Q99714) -0.021
IRAK4 (UniProt Q9NWZ3) 0.045
IMMT (UniProt Q16891) -0.022
IARS (UniProt P41252) -0.021
IMPDH2 (UniProt P12268) -0.023
GNE isoform 2 (UniProt Q9Y223) -0.014
GTPBP2 (UniProt Q9BX10) 0.058
HSPB1 (UniProt P04792) -0.012
INTS1 (UniProt Q8N201) -0.04
HSPA8 (UniProt P11142) 0.008
HAUS3 (UniProt Q68CZ6) -0.011
GRB10 (UniProt Q13322) -0.043
HARS (UniProt P12081) 0.007
GMIP (UniProt Q9P107) 0.11
HK2 (UniProt P52789) -0.016
IRAK1 (UniProt P51617) 0.022
GSTCD (UniProt Q8NEC7) 0
HDAC3 (UniProt O15379) 0.014
